# Screen size: about 2,400 compounds; about 750 (31%) were called active. The list shows a part of the results. A number with no mark means an inactive call.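 How the source made its calls: active means median signal gain over dofetilide-blocked control wells reaching their mean plus 3 SD, so readout 1 at least 0; inactive means the rest.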
# Molecular target: Voltage-gated inwardly rectifying potassium channel KCNH2 (Homo sapiens) (UniProt Q12809)
# Assay: modulators restoring hERG flux under dofetilide – cell-based, thallium flux, duplicate retest, dofetilide IC70, confirmation (AID 1835)
# Conditions: hERG cell line, FluxOR thallium flux, dofetilide-blocked; at 10 µM; stronger effect = higher value
# Sequence of Voltage-gated inwardly rectifying potassium channel KCNH2 (Homo sapiens) (Q12809 whole entry, looked up): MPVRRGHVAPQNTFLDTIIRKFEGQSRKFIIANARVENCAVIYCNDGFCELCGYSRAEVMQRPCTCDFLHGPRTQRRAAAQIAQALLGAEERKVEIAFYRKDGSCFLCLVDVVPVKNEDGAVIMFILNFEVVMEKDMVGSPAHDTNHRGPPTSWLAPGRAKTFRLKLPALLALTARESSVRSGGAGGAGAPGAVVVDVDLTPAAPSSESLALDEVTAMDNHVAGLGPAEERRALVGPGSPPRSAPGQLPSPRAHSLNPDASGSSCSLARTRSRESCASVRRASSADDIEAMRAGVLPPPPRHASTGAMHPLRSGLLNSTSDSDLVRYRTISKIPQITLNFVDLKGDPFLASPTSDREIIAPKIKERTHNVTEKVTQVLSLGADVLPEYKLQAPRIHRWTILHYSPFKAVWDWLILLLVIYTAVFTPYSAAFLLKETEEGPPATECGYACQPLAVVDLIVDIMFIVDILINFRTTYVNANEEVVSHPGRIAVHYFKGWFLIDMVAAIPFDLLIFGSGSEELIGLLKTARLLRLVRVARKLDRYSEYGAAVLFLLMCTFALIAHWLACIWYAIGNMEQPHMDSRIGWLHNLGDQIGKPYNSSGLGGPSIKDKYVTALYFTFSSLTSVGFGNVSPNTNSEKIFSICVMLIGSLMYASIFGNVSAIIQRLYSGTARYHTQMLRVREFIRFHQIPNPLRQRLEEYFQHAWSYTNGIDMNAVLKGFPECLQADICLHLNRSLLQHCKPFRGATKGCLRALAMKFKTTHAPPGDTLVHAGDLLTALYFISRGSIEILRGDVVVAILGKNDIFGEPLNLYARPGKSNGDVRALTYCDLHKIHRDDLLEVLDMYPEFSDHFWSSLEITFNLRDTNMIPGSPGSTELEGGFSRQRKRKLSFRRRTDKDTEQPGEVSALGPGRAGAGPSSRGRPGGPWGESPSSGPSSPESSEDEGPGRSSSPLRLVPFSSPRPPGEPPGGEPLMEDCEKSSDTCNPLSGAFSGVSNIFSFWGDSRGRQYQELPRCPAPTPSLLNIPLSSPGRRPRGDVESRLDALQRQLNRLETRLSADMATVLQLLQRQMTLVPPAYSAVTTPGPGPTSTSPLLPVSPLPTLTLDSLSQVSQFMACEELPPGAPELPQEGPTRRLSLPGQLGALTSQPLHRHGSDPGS
row,Structure (SMILES),"activity increase over dofetilide control, less the hit threshold"
1,Cc1cc(-c2nnc(SCC(=O)Nc3ccc(C(F)(F)F)cc3)n2C)no1,-23%
2,CC1Cc2ccccc2N1C(=S)NC(=O)c1cccc(Br)c1 (configuration not stated),77% (active)
3,O=C1C(c2ccccc2)C(c2ccccc2)NC(c2ccccc2)C1c1ccccc1 (configuration not stated),-17%
4,CC(C)C(O)(C#CCN1CCCC1)c1ccccc1 (configuration not stated),-16%
5,CC(C)NC(=S)NNc1nc2ccccc2s1,-9%
6,O=C(Nc1ccccc1C(=O)O)c1cncc(Br)c1,12% (active)
7,Cc1ccc(-n2c(C)cc(C(=O)CN3CCOCC3)c2C)cc1,-6%
8,O=C(OCc1ccc(F)cc1)c1cc(S(=O)(=O)N2CCCCC2)ccc1N1CCOCC1,-21%
9,CCOC(=O)c1c(NS(=O)(=O)Cc2ccccc2)sc2c1CCCC2,69% (active)
10,O=C(CSc1nc(-c2ccccc2)nc2ccc(F)cc12)Nc1cccc(C(=O)O)c1,-23%
11,O=c1c2ccc(Cl)cc2nc(-c2cccc(C(F)(F)F)c2)n1O,94% (active)
12,CCN1C(=O)/C(=C/c2ccc(C)s2)NC1=S,14% (active)
13,C=CCN(CC=C)C(=S)NC(=O)Cc1cccc2ccccc12,17% (active)
14,CNc1nc(N)nc(OC(C(F)(F)F)C(F)(F)F)n1,-24%
15,O=C(NC(=S)N1CCN(c2ccccc2)CC1)c1c(F)cccc1F,-9%
16,COc1cccc(/C=N/NC(=O)CSc2ccccc2C)c1O,-5%
17,NC(=O)C1CCN(C(=O)CCC(=O)c2ccc(F)cc2)CC1,-4%
18,O=C(c1cc2c(s1)-c1ccccc1OC2)N1CCCC1,0%
19,O=C(N/N=C/c1cc([N+](=O)[O-])ccc1O)c1ccc(COc2ccc3c(c2)CCC3)o1,-10%
20,Cc1ccc(S(=O)(=O)n2cnc3ccccc32)c(C)c1,-13%
21,Cc1ccc(/C=N/Nc2nc(C(C)(C)C)cs2)o1,-17%
22,CC(Oc1ccc(Cl)cc1)/C(N)=N/O (configuration not stated),-20%
23,O=c1c2ccc(Cl)cc2nc(-c2ccc([N+](=O)[O-])cc2)n1O,16% (active)
24,O=C(NC(=S)Nc1cc(C(F)(F)F)ccc1N1CCOCC1)c1ccco1,10% (active)
25,c1ccc(OCc2nn3c(Cn4cnc5ccccc54)nnc3s2)cc1,-10%
26,CCOc1ccc(-c2c(=O)n(O)c3ccccc3[n+]2[O-])cc1,74% (active)

row,Structure (SMILES),"activity increase over dofetilide control, less the hit threshold"
1,C/C(O)=C/c1nc2ccccc2[nH]c1=O,-7%
2,O=S(=O)(c1ccc(F)cc1)N1CCN(c2ccc(F)cc2)CC1,-15%
3,COc1cccc(C(=O)/C=C/Nc2ccc(S(=O)(=O)Nc3cnc4ccccc4n3)cc2)c1,-22%
4,Cc1occc1C(=O)Nc1cccc([N+](=O)[O-])c1,-20%
5,CCOC(=O)c1c(C)[nH]c(=S)c(C#N)c1-c1ccc(Cl)cc1,-5%
6,CCOc1ccc2nc(N3C(=O)/C(=C/c4ccc(Cl)cc4)NC3=S)sc2c1,22% (active)
7,CCOC(=O)c1c(NC(=S)NC)sc2c1CC(C)(C)SC2,79% (active)
8,O=C1C(=Cc2cccn2-c2ccc(O)cc2)C(=O)c2ccccc21,-18%
9,Cc1ccc(-c2nc3c(Cl)cc(Cl)cc3c(=O)n2O)cc1,83% (active)
10,Cc1cc(C)cc(-n2c(C)cc(/C=N/NC(=O)CN(c3c(C)cccc3C)S(C)(=O)=O)c2C)c1,-1%
11,Cc1cc(C(=O)N/N=C/c2ccc(O)c([N+](=O)[O-])c2)n[nH]1,-13%
12,CCc1cc2c(=O)n(CCC(C)C)c(=S)[nH]c2s1,71% (active)
13,Cc1nn(C)c(C(=O)NC(=S)Nc2ccccc2Br)c1Cl,27% (active)
14,CCN(/N=C/c1ccc(Cl)cc1)c1cc(=O)n(C)c(=O)[nH]1,-20%
15,COc1ccc(C(=O)N2CCN(Cc3ccc4c(c3)OCO4)CC2)cc1[N+](=O)[O-],-7%
16,CN1/C(=C/C=C(C#N)C#N)C=Cc2ccccc21,66% (active)
17,O=C1CC(N2CCN(c3ccccc3Cl)CC2)C(=O)N1c1ccc(F)cc1 (configuration not stated),-10%
18,O=c1c2ccccc2nc(-c2cccc(Cl)c2)n1O,39% (active)
19,CCc1ccccc1N(CC(=O)NC(C)c1ccccc1)S(C)(=O)=O (configuration not stated),-15%
20,CCC(C)c1ccccc1NC(=O)c1[nH]c(C)c(C(C)=O)c1C (configuration not stated),-12%
21,Cc1ccc2[nH]cc(CCNC(=O)/C=C/c3ccco3)c2c1,-14%
22,CC(=O)c1ccc2c3c(cccc13)CC2,-7%
23,O=C1Nc2ccc(Br)cc2C1Cc1ccccc1F (configuration not stated),-17%
24,O=C(COc1ccccc1)NC(=S)N1CCc2ccccc21,3% (active)
25,CCOC(=O)N1CCN(C(=O)COC(=O)c2cc(Cl)c(O)c(Cl)c2)CC1,5% (active)
26,CN(Cc1ccccc1)C1CCN(Cc2ccccc2[N+](=O)[O-])CC1,-16%
